# Measured values as given in PubChem BioAssay (NCATS).
# Unmarked numbers belong to inactive results. Inconclusive results are not listed. Where a call stands in place of a potency, no number is given. The source made the active and inactive calls. Calls follow the shape of the dose curve; as a rule, active = well fitted curve in the direction sought with a large enough effect; inconclusive = small, poorly fitted or top-dose-only effect, or another doubt; inactive = no such curve, though single readings can be large; an effect the other way counts as inactive or inconclusive.
# Columns and labels:
# [1] = tested on: Zika virus NS2B-NS3 protease; experiment: Primary screen GU AMC qHTS for Zika virus inhibitors (AID 1347154); also: nearly all actives have a fitted effect of over 70% in size; also: potency is read from the fitted curve at half-maximal effect
# Method in brief: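 Unlinked Zika NS2B hydrophilic domain/NS3 protease domain noncovalent complex (25 nM final) in 10 mM Tris-HCl pH 8.0, 0.01% Tween 20, with AMC peptide substrate. Fluorescence (ex 340, em 450 nm) change over 15 min, room temperature; percent inhibition fitted to 4-parameter Hill equation.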
# [2] = target: Protein phosphatase 1D (Homo sapiens) (UniProt O15297); experiment: Rhodamine-PBP qHTS Assay for Modulators of WT P53-Induced Phosphatase 1 (WIP1) (AID 1347425)
# Method in brief: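 The read-out is the change in Rhodamine-PBP fluorescence (f1 - f0, ex 525/em 598 nm) as Pi is released, read each minute for 11 min. Final reaction: 5 nM WIP1, 10 uM phosphopeptide VEPPL-pS-QETFS, 10 uM Rh-PBP, 50 mM Tris-HCl pH 7.5, 30 mM MgCl2. Compound was preincubated with enzyme for 1 hour at room temperature.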
# [3] = tested on: Zika virus NS2B-NS3 protease (unlinked complex); experiment: Primary screen GU Rhodamine qHTS for Zika virus inhibitors: Unlinked NS2B-NS3 protease assay (AID 1347159); also: nearly all actives have a fitted effect of over 60% in size; also: potency is read from the fitted curve at half-maximal effect
# Method in brief: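 Percent inhibition derives from the 15-min fluorescence change (ex 480, em 540 nm), normalized to no-enzyme and no-inhibitor wells. Reactions contained 25 nM NS2B-NS3 complex and 1.5 microM substrate in 10 mM Tris-HCl pH 8.0.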
# [4] = tested on: Zika virus NS2B-NS3 protease (linked construct); experiment: Primary screen NINDS Rhodamine qHTS for Zika virus inhibitors (AID 1347160); conditions: outcome: dose series up to 57.1 µM unless noted; also: nearly all actives have a fitted effect of over 55% in size
# Method in brief: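 In 10 mM Tris-HCl pH 8.0 containing 0.01% Tween 20, linked NS2B-NS3 protease (25 nM final) is exposed to test compounds for 15 min. Cleavage of 1.5 microM Rhodamine110 substrate is tracked by fluorescence over 15 min.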
# [5] = target: Lysine-specific demethylase 5B (Homo sapiens) (UniProt Q9UGL1); experiment: Optimization screen for KDM5B Histone Demethylases FDH coupled qHTS against the LOPAC library (AID 1347166)
# Method in brief: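 KDM5BDeltaAP (200nM final) preincubated 10 min with compound, then 12.5uM H3K4Me3, 25uM a-ketoglutarate, ascorbate, Fe(II), NAD+ and FDH added; 50mM HEPES pH 7.5, 0.01% Tween-20. NADH fluorescence (340/450 nm) change over 30 min, room temperature.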
# [6] = Tertiary RLuc qRT-PCR qHTS assay for Zika virus inhibitors (AID 1347169); also: potency is read from the fitted curve at half-maximal effect; nearly all actives have a fitted effect of over 55% in size
# Method in brief: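 Orthogonal cell-based infection assay using recombinant ZIKV-RLuc (Cambodian) in Vero cells; compound added prior to virus at MOI 1-2. Incubation lasts 48-72 hrs at 37 degrees C before live-cell Renilla substrate is added and luminescence measured.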
# [7] = qHTS for inhibitors of adenylyl cyclases using a fission yeast platform: a pilot screen against the NCATS LOPAC library (AID 1347410)
# Method in brief: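 Growth medium went into the plates first, then compounds were pinned (final up to 57 µM), then CHP2027 yeast were added. Plates were incubated overnight (18 h) at 30C in the dark, and GFP was measured by laser scanning cytometry.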
# [8] = Validation qHTS assay for inhibitors of Activation Induced Cytidine Deaminase (AID): UDG Counterscreen signal (AID 1347427)
# Method in brief: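 Counterscreen read of UDG activity (2 U/mL, 4/3x) in the FRET deamination format with AID (1 uM, 4/3x), DJC20/DJC23 substrates (250 nM, 4x), 4 h at room temperature. NaOH stop, fluorescence at 560 ex/665 em.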
# [9] = target: Protein phosphatase 1D (Homo sapiens) (UniProt O15297); experiment: RapidFire Mass Spectrometry qHTS Assay for Modulators of WT P53-Induced Phosphatase 1 (WIP1) (AID 1347424);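 also: amount of dephosphorylated VEPPL-S-QETFS peptide product formed by WIP1; series mostly up to about 63 µM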
# Method in brief: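 WIP1 (10 nM final) was preincubated 1 h at room temperature with compounds in Tris-HCl pH 7.5, 30 mM MgCl2, TCEP, EGTA, BSA; 2 uM VEPPL-pS-QETFS phosphopeptide was added for 5 min, quenched with formic acid, and dephosphorylated product quantified by RapidFire MS.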
# [10] = qHTS to identify inhibitors of the type 1 interferon - major histocompatibility complex class I in skeletal muscle: primary screen against the NCATS Pharmaceutical Collection (AID 1347407);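 also: luminescence of HiBiT knocked into endogenous HLA-B as interferon-induced MHC class I level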
# Method in brief: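 Cells were seeded with 4 ng/ml IFN-beta, incubated 1 h, then dosed with compounds over eight 1:5 steps up to 46 uM final. After 24 h at 37 C, HiBiT lytic reagent was added and luminescence read after 10 min lysis in the dark.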
# [11] = qHTS to identify inhibitors of the type 1 interferon - major histocompatibility complex class I in skeletal muscle: primary screen against the NCATS LOPAC collection (AID 1347405);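 also: lytic HiBiT luminescence reporting HLA-B protein level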
# Method in brief: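 Luminescence from HiBiT fused to endogenous HLA-B in CRISPR-engineered human myoblasts served as the read-out. Cells received 4.0 ng/ml IFN-beta plus compound (seven concentrations, 1:4.3 steps, highest 46 uM final) for 24 hrs before lytic detection.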
# [12] = tested on: Zika virus NS2B-NS3 protease (linked); experiment: 384 well plate NINDS AMC confirmatory qHTS for Zika virus inhibitors (AID 1347163); also: potency is read from the fitted curve at half-maximal effect; nearly all actives have a fitted effect of over 50% in size
# Method in brief: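 Linked NS2B-NS3 protease (final 5 nM, 30 nM or 60 nM) was preincubated with compounds (final up to 1 mM) for ~15 minutes. Ac-VKTGKR-AMC substrate (final 30 microM) then reacted for 25 minutes at room temperature in the dark. Fluorescence (ex 355/em 460 nm) was normalized to no-enzyme and no-inhibitor controls.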
# Chain of Lysine-specific demethylase 5B (Homo sapiens) (Q9UGL1 whole entry, looked up): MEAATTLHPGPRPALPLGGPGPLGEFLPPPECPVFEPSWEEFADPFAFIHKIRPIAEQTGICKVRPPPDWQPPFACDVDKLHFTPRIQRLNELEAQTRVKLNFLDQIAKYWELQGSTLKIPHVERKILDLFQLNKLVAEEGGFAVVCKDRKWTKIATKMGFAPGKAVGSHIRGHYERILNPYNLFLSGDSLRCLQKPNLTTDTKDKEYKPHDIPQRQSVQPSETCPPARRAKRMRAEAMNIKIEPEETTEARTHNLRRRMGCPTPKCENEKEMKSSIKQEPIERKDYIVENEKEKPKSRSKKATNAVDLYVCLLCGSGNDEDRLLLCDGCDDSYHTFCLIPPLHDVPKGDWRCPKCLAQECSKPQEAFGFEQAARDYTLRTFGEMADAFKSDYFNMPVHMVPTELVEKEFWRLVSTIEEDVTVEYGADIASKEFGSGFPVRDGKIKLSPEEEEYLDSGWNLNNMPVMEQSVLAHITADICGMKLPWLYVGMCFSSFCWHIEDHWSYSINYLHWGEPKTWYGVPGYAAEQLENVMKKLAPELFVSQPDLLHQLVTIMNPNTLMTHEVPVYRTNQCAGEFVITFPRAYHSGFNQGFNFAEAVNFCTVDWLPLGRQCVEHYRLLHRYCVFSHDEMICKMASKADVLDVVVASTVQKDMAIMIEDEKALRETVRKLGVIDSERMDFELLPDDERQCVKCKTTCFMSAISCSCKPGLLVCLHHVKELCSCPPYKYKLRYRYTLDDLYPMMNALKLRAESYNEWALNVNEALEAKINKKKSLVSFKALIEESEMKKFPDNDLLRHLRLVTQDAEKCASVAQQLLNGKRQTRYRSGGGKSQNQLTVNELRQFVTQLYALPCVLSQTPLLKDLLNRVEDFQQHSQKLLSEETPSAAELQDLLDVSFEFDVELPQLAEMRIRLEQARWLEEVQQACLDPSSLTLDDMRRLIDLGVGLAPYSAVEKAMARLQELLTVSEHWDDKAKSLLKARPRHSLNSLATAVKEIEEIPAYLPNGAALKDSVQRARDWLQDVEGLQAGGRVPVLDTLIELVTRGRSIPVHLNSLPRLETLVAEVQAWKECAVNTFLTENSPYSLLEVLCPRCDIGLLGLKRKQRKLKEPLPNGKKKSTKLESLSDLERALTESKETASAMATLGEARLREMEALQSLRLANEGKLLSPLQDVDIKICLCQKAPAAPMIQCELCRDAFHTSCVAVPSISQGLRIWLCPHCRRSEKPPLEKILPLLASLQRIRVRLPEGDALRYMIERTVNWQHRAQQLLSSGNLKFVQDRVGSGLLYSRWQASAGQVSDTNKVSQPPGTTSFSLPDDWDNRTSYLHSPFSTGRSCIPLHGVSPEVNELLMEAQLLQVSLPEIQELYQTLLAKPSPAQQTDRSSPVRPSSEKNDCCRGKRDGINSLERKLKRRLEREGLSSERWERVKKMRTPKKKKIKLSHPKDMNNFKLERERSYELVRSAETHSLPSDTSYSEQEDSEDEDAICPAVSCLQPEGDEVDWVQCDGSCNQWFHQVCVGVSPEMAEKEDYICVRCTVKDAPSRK
# Chain of Protein phosphatase 1D (Homo sapiens) (O15297 whole entry, looked up): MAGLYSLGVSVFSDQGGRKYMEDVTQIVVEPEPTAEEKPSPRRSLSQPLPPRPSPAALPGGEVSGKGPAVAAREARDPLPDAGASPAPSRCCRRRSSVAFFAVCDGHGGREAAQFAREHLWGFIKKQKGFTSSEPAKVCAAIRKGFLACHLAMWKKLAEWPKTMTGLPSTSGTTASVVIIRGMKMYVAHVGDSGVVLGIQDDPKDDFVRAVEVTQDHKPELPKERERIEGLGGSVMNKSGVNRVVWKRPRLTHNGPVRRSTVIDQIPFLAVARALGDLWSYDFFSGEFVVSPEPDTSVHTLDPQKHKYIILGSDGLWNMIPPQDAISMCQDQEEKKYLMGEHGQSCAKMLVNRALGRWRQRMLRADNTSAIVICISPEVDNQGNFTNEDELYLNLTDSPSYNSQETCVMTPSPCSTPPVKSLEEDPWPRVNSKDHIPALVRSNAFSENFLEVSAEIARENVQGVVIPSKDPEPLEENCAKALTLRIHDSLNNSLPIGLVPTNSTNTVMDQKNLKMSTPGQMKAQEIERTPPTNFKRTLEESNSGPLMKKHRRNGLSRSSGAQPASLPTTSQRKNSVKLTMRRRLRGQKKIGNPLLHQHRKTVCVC
compound,measurement,setting,value
Cc1ccc2c(Cl)cc(Cl)c(O)c2n1,Potency,[1],inactive
same,outcome,[2],inactive
COc1cc2nc(Cl)nc(N)c2cc1OC,Potency,[1],inactive
same,outcome,[2],inactive
O=[N+]([O-])c1ccc(-c2nc(-c3ccc(F)cc3)c(-c3ccncc3)[nH]2)cc1,Potency,[3],79.4 µM (active)
same,outcome,[4],inactive
same,outcome,[5],inactive
same,Potency,[6],4.66 µM (active)
same,outcome,[7],inactive
same,outcome,[8],inactive
COc1cc(C(=O)NC2CCCNC2)cc(OC)c1OC (stereo not drawn),Potency,[1],inactive
same,Potency,[9],inactive
same,outcome,[2],inactive
COc1c(N2C[C@@H]3CCCN[C@@H]3C2)c(F)cc2c(=O)c(C(=O)O)cn(C3CC3)c12,Potency,[1],14.4 µM (active)
same,Potency,[9],inactive
same,outcome,[2],inactive
CC(C)(C)CC(=O)OCC(=O)[C@@]1(O)CC[C@H]2[C@@H]3CCC4=CC(=O)C=C[C@]4(C)[C@H]3[C@@H](O)C[C@@]21C,Potency,[1],inactive
same,Potency,[9],inactive
same,outcome,[2],inactive
NCC[C@H](O)C(=O)N[C@@H]1C[C@H](N)[C@@H](O[C@H]2O[C@H](CN)[C@@H](O)[C@H](O)[C@@H]2O)[C@H](O)[C@@H]1O[C@H]1O[C@H](CO)[C@@H](O)[C@H](N)[C@@H]1O,"activity change, negative = inhibition",[1],-0.909% [at 0.59 µM]
same,"activity change, negative = inhibition",[9],3.64% [at 0.505 µM]
same,"activity change, negative = inhibition",[2],3.01% [at 0.575 µM]
O=C(O)CNC(=O)CNC(=O)CNC(=O)CSC(=O)c1ccccc1,Potency,[3],inactive
same,outcome,[4],inactive
same,Potency,[10],inactive
same,Potency,[9],inactive
same,outcome,[2],inactive
Nc1ccc2c(c1)CN1C(=O)c3ccccc3C1=N2,Potency,[10],inactive
same,Potency,[9],inactive
same,outcome,[2],inactive
O=C1CC2(CCCC2)CC(=O)N1CCNCC1COc2ccccc2O1 (stereo not drawn),Potency,[10],inactive
same,Potency,[9],inactive
same,outcome,[2],inactive
CCOC(=O)c1ccc(NC(=O)CN2CCCCC2)cc1,Potency,[3],inactive
same,outcome,[4],inactive
same,Potency,[10],inactive
same,Potency,[9],inactive
same,outcome,[2],inactive
C=CC[N+]1([C@H]2C[C@H]3[C@@H]4CC[C@H]5C[C@H](OC(C)=O)[C@@H](N6CCCCC6)C[C@]5(C)[C@H]4CC[C@]3(C)[C@H]2OC(=O)CC)CCCCC1,Potency,[3],inactive
same,outcome,[4],inactive
same,Potency,[10],inactive
same,Potency,[9],inactive
same,outcome,[2],inactive
C[C@H](N)C(=O)N[C@@H](C)C(=O)NC1[C@H]2CN(c3nc4c(cc3F)c(=O)c(C(=O)O)cn4-c3ccc(F)cc3F)C[C@@H]12 (stereo partly drawn),Potency,[10],inactive
same,Potency,[9],inactive
same,outcome,[2],inactive
COc1ccc(OC(=O)N(CC(=O)O)Cc2ccc(OCCc3nc(-c4ccccc4)oc3C)cc2)cc1,Potency,[10],inactive
C[N+](C)(C)CCO,outcome,[5],inactive
same,Potency,[11],inactive
same,outcome,[7],inactive
same,outcome,[8],inactive
CN1Cc2cc(C(=O)N3CCC(C4CCNCC4)CC3)ccc2N[C@@H](CC(=O)O)C1=O,Potency,[10],inactive
same,Potency,[9],inactive
same,outcome,[2],inactive
COc1cc(C(=O)OC(COCCC(C)C)CN2CCOCC2)cc(OC)c1OC (stereo not drawn),Potency,[3],inactive
same,outcome,[4],inactive
same,Potency,[10],inactive
same,Potency,[9],inactive
same,outcome,[2],inactive
Cc1cc(O)c2c(O)c3c(O)cccc3cc2c1,Potency,[10],inactive
O=C(c1cc(O)c(O)c(O)c1)c1ccc(O)c(O)c1O,Potency,[10],inactive
same,Potency,[9],inactive
same,outcome,[2],inactive
CCN(CC)CCNC(=O)c1ccc(NS(C)(=O)=O)cc1,outcome,[5],inactive
same,Potency,[11],inactive
same,outcome,[7],inactive
same,outcome,[8],inactive
O=C1[C@@H]2[C@H]3CC[C@H](C3)[C@@H]2C(=O)N1CCCCN1CCN(c2ncccn2)CC1,Potency,[3],inactive
same,outcome,[4],inactive
same,Potency,[10],inactive
same,Potency,[9],inactive
same,outcome,[2],inactive
COC(=O)C1=C(C)NC(COC(N)=O)=C(C(=O)OC(C)C)C1c1cccc(Cl)c1Cl (stereo not drawn),Potency,[3],inactive
same,outcome,[4],inactive
same,Potency,[10],inactive
same,Potency,[9],inactive
CO[C@@]1(NC(=O)CSC[C@@H](N)C(=O)O)C(=O)N2C(C(=O)O)=C(CSc3nnnn3C)CS[C@@H]21,Potency,[10],inactive
same,Potency,[9],inactive
same,outcome,[2],inactive
NC(N)=NCCCCN=C(N)N,outcome,[5],inactive
same,Potency,[11],inactive
same,outcome,[7],inactive
same,outcome,[8],inactive
CO/N=C(/C(=O)N[C@@H]1C(=O)N2C(C(=O)[O-])=C(C[n+]3ccn4ncccc43)CS[C@H]12)c1nsc(N)n1,Potency,[10],inactive
same,Potency,[9],inactive
same,outcome,[2],inactive
COC(=O)C1=CO[C@@H](O)[C@@H]2C(CO)=CC[C@H]12,outcome,[4],inactive
same,outcome,[5],inactive
same,Potency,[11],inactive
same,outcome,[7],inactive
same,outcome,[8],inactive
CC(C)C[C@H](NC(=O)CNC(=O)[C@H](Cc1ccc(O)cc1)NC(=O)[C@H](CO)NC(=O)[C@H](Cc1c[nH]c2ccccc12)NC(=O)[C@H](Cc1cnc[nH]1)NC(=O)[C@@H]1CCC(=O)N1)C(=O)N[C@@H](CCCN=C(N)N)C(=O)N1CCC[C@H]1C(=O)NCC(N)=O (stereo in doubt),Potency,[10],inactive
same,Potency,[9],inactive
same,outcome,[2],inactive
CN(C)[C@@H]1C(=O)C(C(N)=O)=C(O)[C@@]2(O)C(=O)C3=C(O)c4c(O)cccc4C[C@H]3C[C@@H]12,Potency,[12],126 µM (active)
same,Potency,[10],inactive
same,Potency,[9],inactive
same,outcome,[2],inactive
